According to the supplement of paper PMC11417369:
Over roughly 25,000 sequences, “ln(normalized median fluorescence intensity)” has its median near 6.7; the highest 2% begin near 10. The list comes from a sample in which the highest values are over-represented; it also holds similar and randomly drawn sequences.

Each sequence was assayed on PfHDP1 homeodomain (GST-tagged) (assay: gcPBM binding intensity (ln(normalized median fluorescence intensity)); higher = stronger DNA binding).
In short: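 The highest Masliner-normalised natural-log median intensity across replicate spots of either probe orientation is reported as binding intensity. GST-tagged P. falciparum DNA-binding domains expressed in E. coli were applied for 1 h to an Agilent 4 × 180k array of primer-extended double-stranded 36-bp intergenic genomic probes plus negative controls, and bound protein was detected with Alexa488 anti-GST antibody and scanned at 488 nm.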

Row | Sequence | gcPBM binding intensity (ln)
1 | TTTTAATATATAGAGTAACAAATTTGTCTATTAATA [CACACA_negctrl_site1495] | 6.6
2 | TATATAACATATGGGACACACATGCAACTGTTATAT [CACACA_site3792] | 6.89
3 | AAAATTAAAAATAACACACACATATATATATTTATA [CACACA_site2776] | 6.54
4 | ATAATTTCATAATACGTGCACATAATATATAAAAAA | 10.9
5 | CCACGTATACGATGCACACGTATGCTTTATATATAG [CACACA_site4108] | 8.58
6 | ACTAAAAAATATATATGTACATAATAATATATTATT [XGTACX_site1260] | 6.66
7 | TATATTATTCATTAAGCACACATTATTTTTATAATA [CACACA_site6056] | 6.36
8 | ATTTATATGAAAATATGTACTTATATAAATTTATTT [XGTACX_site53] | 6.23
9 | TATATCTTACTTTTTGCACACACTAATATTATTGTT [CACACA_site1640] | 10.1
10 | AAAATGCATTTGATGTGTACGCATTATAAAGAACAA [XGTACX_site4203] | 7.39
11 | TCATTAAATGTTTAGGTGCATACTTTAATTTTTAAT [GTGCAC_site9906] | 9.31
12 | ACCTATTTCAAACACACACACACACTAGCAAACATA [CACACA_site4695] | 7.26
13 | TTCTTAAGGAACGAACGTACAGAATAAAAAGTAAAA [XGTACX_site4294] | 6.61
14 | AACACATACATATATGCACACATTTTATTCCATTAT [CACACA_site2834] | 10.1
15 | TTTTTTTGTTAAAAGGTGCTAATATATATAAGTGCT | 6.62
16 | AATGTGCAAACAAACTGTACTTTTTTTTTTTTTTTT [XGTACX_site928] | 10.6
17 | TTTATTGCTCTATATGCACACCTTAATTCTTCATTT [CACACA_site8682] | 11.1
18 | TATAATTTAAAATACACACACATATATATAATATAT [CACACA_site2000] | 6.76
19 | GAAATAATTTCATATACACACATATACATACATACA [CACACA_site1358] | 7.13
20 | TTGAAGAATAAATATGCACACATGCATATATTTTTA [CACACA_site5840] | 9.33

Row | Sequence | gcPBM binding intensity (ln)
21 | AAAAATAGAGCAGCTCTCATATTTTTATGTGCAATA [CACACA_negctrl_site837] | 10.6
22 | ACATACAAGAATTAAACACACACAAAATATAAATTC [CACACA_site8985] | 6.8
23 | TATATAAAGATATATACACACAAAAAAAAAAAAAAA [CACACA_site6778] | 6.32
24 | CATATAAAAATATATGCACACAAATAAAAAATTATA [CACACA_site9210] | 10
25 | TATATTGCAAAAAGTACACACATAAATAAATACATA [CACACA_site6589] | 9.04
26 | AAAAAATATACATATACACACATATGTATATATAAT [CACACA_site8676] | 6.34
27 | CAGTTAATGTTGGTACTTTATATAAAAATGATATGA [CACACA_negctrl_site1600] | 6.67
28 | CCCACATAAAAAAATAAACACACATATGTATATATA [CACACA_site9040] | 7.07
29 | ATTTAGAAAAATAAAACACACATATATCTGTAAATA [CACACA_site6119] | 6.53
30 | TATAAAAAATAAAAAGTTTAATGAATATTTCTTTTA [TGCATGCA_negctrl_site379] | 5.53
31 | GCTAAAAGTATATGCACACACATATAGATGCACATA [CACACA_site6868] | 10.7
32 | AAAATATTCACGTGTACATATATATATATATATTAT [TGCATGCA_negctrl_site192] | 6.96
33 | TTCCTCTTAATATGTGCACACTAAATTATAACCTAA [CACACA_site5751] | 11.3
34 | TATATATCTTTATGCACACACAAAGAAAATTTTCCT [CACACA_site7366] | 10.5
35 | TTTTTTTTTAATCATGCACACTGTTAAAAGAATAAA [CACACA_site4817] | 8.29
36 | AACCATTTTAAATATGCACACAGATGCACTAACACA [CACACA_site8565] | 10.5
37 | ATATATATTTTTTAAACACACACATAAATATTTGTG [CACACA_site8936] | 6.94
38 | GCACAAATATATATATATATATATATATATATATAT [GTGCAC_negctrl_site661] | 9.39
39 | TCCTTAAAATATATCACACATTTCGTTCATTTATAA [CACACA_site4346] | 6.65
40 | ATGCTTTTGTCATGTGCACACACGTATATATTATAT [CACACA_site4163] | 11

Row | Sequence | gcPBM binding intensity (ln)
41 | TATATATTATATATATGTACATATTGTTGTGTATAT [XGTACX_site767] | 7.15
42 | CCAATACTGTTTAAATGTACAAGTAGGAGGTTAATT [XGTACX_site7260] | 6.64
43 | TATTTGTAAATCGATACACACATATATCTTAATATA [CACACA_site4273] | 6.28
44 | ATATTTATTTATATTACACACATGTGCAATTAAACT [CACACA_site6928] | 10.7
45 | TATAATAAATCATATGCATGTTGAAAAAAAAAAAAA [TGCATGCA_site923] | 6.46
46 | CCACGAGAATATATAGTGCATAATAATTTTTTTTTG | 8.82
47 | AATATTTTATTTTGGGTGCAAAAGAATATTATTTCA | 9.49
48 | TTTTGAAACATATGATGTACACGAACATTTAAAAAA [XGTACX_site474] | 6.6
49 | ATATAACGAATAATTACACACTATAAAAAAAGATCT [CACACA_site2862] | 6.63
50 | AATAATGTATAATGATGTACAAAAAAGGAAGACATA [XGTACX_site2474] | 7.43
51 | ATACATATATATGTGTGTACATATGTGTATACATTT [XGTACX_site6544] | 6.84
52 | TAATTATGCGGACACACACACACACCCAACTAAAAA [CACACA_site5427] | 6.81
53 | AAAAAAAAAAAATGTGTGCACATTATTTCAACTTAA | 10
54 | TTAAGATATGTATATCGTACATGACATTAAAAATTT [XGTACX_site3352] | 6.02
55 | AAAATATATTCAACTTGTACATATATATATATATAT [XGTACX_site7629] | 9.4
56 | TTCTTAATATTGCATGCACACTATATAATAATTGAA [CACACA_site4720] | 9.18
57 | AATATAAAAATGCACACACACAAAAAAAAAAAAAAA [CACACA_site6546] | 9.21
58 | AAATTATGAACATATTGTACATATATATATATATAT [XGTACX_site8269] | 9.41
